# Laboratory results published in the supplement of paper PMC12494721.
# Structures can show the parent of a compound that is named as a salt.
# Experiments:
# Details in all cases: 20 µM; incubation time: 27 h, anaerobic, 37 °C;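 for the amine columns active = adjusted P below 0.05 in both replicates with a change the same way and a mean fold change under 0.8 or over 1.25; inactive = the rest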
# [1] = system: Clostridium sporogenes DSM 1664; assay: growth (OD595) fold change vs plate DMSO controls (fold change (ratio)); higher = more growth
# Summary of the method: (§1)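 Each value is the mean of 2 biological replicates, and fold changes above 1.5 were set to NA. The underlying readings were taken at 595 nm from shaken anaerobic mGAM cultures in 96-well plates after 27 h at 37 °C. They were blank-subtracted, corrected for compound background using 20 µM compound solutions in water, and converted to OD with a calibration factor of 5. Growth is the fold change relative to the median of the plate DMSO controls.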
# Escherichia coli IAI1 [2] = assay: as above
# Summary of the method: as §1
# [3] = system: Klebsiella aerogenes DSM 30053; assay: as above
# Summary of the method: as §1
# [4] = system: Ruminococcus gnavus DSM 108212; assay: as above
# Summary of the method: as §1
# [5] = system: Klebsiella aerogenes DSM 30053; assay: fold change of Histamine concentration vs plate DMSO controls (fold change (ratio)); higher = more amine produced, active = hit call of the paper (significant change in both replicates, either direction)
# Summary of the method: (§2)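 Using LC–triple-quadrupole MS with dynamic MRM, amines were quantified against external calibration curves and corrected for drift within each batch. Samples were whole anaerobic mGAM cultures of four gut strains, grown 27 h at 37 °C from OD 0.1 before 1:1 dilution, extracted with cold acetonitrile/methanol containing 0.1% formic acid and centrifuged. Compounds were present at 20 µM final (sweeteners at 50 µM final). The numbers are fold changes versus plate DMSO controls, each the mean of 2 biological replicates.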
# [6] = system: Clostridium sporogenes DSM 1664; assay: fold change of Tryptamine concentration vs plate DMSO controls (fold change (ratio)); higher = more amine produced, active = hit call of the paper (significant change in both replicates, either direction)
# Summary of the method: as §2
# [7] = system: Ruminococcus gnavus DSM 108212; assay: as above
# Summary of the method: as §2
# Escherichia coli IAI1 [8] = assay: fold change of Putrescine concentration vs plate DMSO controls (fold change (ratio)); higher = more amine produced, active = hit call of the paper (significant change in both replicates, either direction)
# Summary of the method: as §2
# [9] = system: Klebsiella aerogenes DSM 30053; assay: as above
# Summary of the method: as §2
# Escherichia coli IAI1 [10] = assay: fold change of Cadaverine concentration vs plate DMSO controls (fold change (ratio)); higher = more amine produced, active = hit call of the paper (significant change in both replicates, either direction)
# Summary of the method: as §2
# [11] = system: Klebsiella aerogenes DSM 30053; assay: as above
# Summary of the method: as §2
# [12] = system: Ruminococcus gnavus DSM 108212; assay: fold change of 2-Phenylethylamine concentration vs plate DMSO controls (fold change (ratio)); higher = more amine produced, active = hit call of the paper (significant change in both replicates, either direction)
# Summary of the method: as §2
SMILES,growth [1],growth (Escherichia coli IAI1 [2]),growth [3],growth [4],fold change of Histamine concentration [5],fold change of Tryptamine concentration [6],fold change of Tryptamine concentration [7],fold change of Putrescine concentration (Escherichia coli IAI1 [8]),fold change of Putrescine concentration [9],fold change of Cadaverine concentration (Escherichia coli IAI1 [10]),fold change of Cadaverine concentration [11],fold change of 2-Phenylethylamine concentration [12]
COP(N)(=O)SC (stereo not drawn),1.17,1.07,1.12,1.01,0.935 (inactive),0.998 (inactive),1.05 (inactive),1.05 (inactive),1.01 (inactive),0.966 (inactive),1.02 (inactive),1.06 (inactive)
NCC(CC(=O)O)c1ccc(Cl)cc1 (stereo not drawn) [Baclofen],1.11,1.17,1,1.33,1.04 (inactive),1.06 (inactive),1.1 (inactive),1.09 (inactive),0.988 (inactive),1 (inactive),1.03 (inactive),1.11 (inactive)
Oc1ccc2c3c1O[C@H]1[C@@H](O)CC[C@@]4(O)[C@@H](C2)N(CC2CCC2)CC[C@]314 [Nalbuphine hydrochloride],0.891,0.895,0.923,1.08,1 (inactive),1 (inactive),0.957 (inactive),1.04 (inactive),1.01 (inactive),1.01 (inactive),1.01 (inactive),0.922 (inactive)
CC(C)N(C)S(=O)(=O)NC(=O)c1cc(-n2c(=O)cc(C(F)(F)F)n(C)c2=O)c(F)cc1Cl,0.954,0.981,1,1.03,0.99 (inactive),1.03 (inactive),0.884 (inactive),0.983 (inactive),0.985 (inactive),1.01 (inactive),0.993 (inactive),0.819 (inactive)
O=S(=O)(c1ccc(O)cc1)c1ccc(O)cc1 [Bisphenol S],1.08,1.02,0.994,1.04,0.949 (inactive),1.04 (inactive),0.941 (inactive),0.883 (inactive),0.939 (inactive),0.961 (inactive),0.998 (inactive),0.946 (inactive)
CC(=O)O[C@H]1C[C@@H]2CC[C@@H]3[C@H](CC[C@@]4(C)[C@H]3C[C@H]([N+]3(C)CCCCC3)[C@@H]4OC(C)=O)[C@@]2(C)C[C@@H]1[N+]1(C)CCCCC1 [Pancuronium bromide],0.918,1.08,1.1,1.08,0.905 (inactive),1.04 (inactive),1.07 (inactive),1.07 (inactive),0.983 (inactive),0.957 (inactive),1.03 (inactive),1.08 (inactive)
Fc1ccc([C@]2(Cn3cncn3)O[C@H]2c2ccccc2Cl)cc1 (racemic),0.97,1.01,0.994,1.04,0.991 (inactive),1.06 (inactive),0.967 (inactive),0.935 (inactive),0.954 (inactive),1.03 (inactive),0.982 (inactive),1.02 (inactive)
CCCCC(C#N)(Cn1cncn1)c1ccc(Cl)cc1 (stereo not drawn),1.07,1.07,1.01,1.14,0.939 (inactive),1.2 (inactive),1.07 (inactive),0.908 (inactive),0.815 (inactive),0.907 (inactive),1.16 (inactive),1.14 (inactive)
CC(C)CC(N(C)C)C1(c2ccc(Cl)cc2)CCC1 (stereo not drawn) [Sibutramine hydrochloride],0.99,1,1.01,0.908,1.05 (inactive),0.976 (inactive),0.985 (inactive),1.01 (inactive),0.999 (inactive),0.984 (inactive),0.989 (inactive),1 (inactive)
CC(C)N1C(=O)c2ccccc2NS1(=O)=O,1.02,1.03,0.992,1.17,0.978 (inactive),0.976 (inactive),0.99 (inactive),0.969 (inactive),0.979 (inactive),0.979 (inactive),0.987 (inactive),1.03 (inactive)
C#C[C@]1(O)CC[C@H]2[C@@H]3CCC4=CC(=O)CCC4=C3C=C[C@@]21CC [Gestrinone],1.02,0.985,0.996,1.04,0.947 (inactive),1.03 (inactive),1.16 (inactive),0.88 (inactive),0.96 (inactive),0.913 (inactive),1.03 (inactive),1.18 (inactive)
COC(=O)NC(=S)Nc1ccccc1NC(=S)NC(=O)OC,1.11,1.02,0.97,0.994,0.974 (inactive),1.02 (inactive),0.971 (inactive),0.954 (inactive),0.972 (inactive),0.974 (inactive),1.01 (inactive),0.936 (inactive)
CN(C)C(=O)Oc1cc(OC(=O)N(C)C)cc(C(O)CNC(C)(C)C)c1 (stereo not drawn) [Bambuterol hydrochloride],1.09,1.03,1,1.18,1.03 (inactive),1.03 (inactive),1.02 (inactive),0.988 (inactive),1.03 (inactive),1 (inactive),0.995 (inactive),1.02 (inactive)
N#CC(CCc1ccc(Cl)cc1)(Cn1cncn1)c1ccccc1 (stereo not drawn),1.11,1.08,0.94,1.14,0.476 (inactive),0.979 (inactive),1.04 (inactive),1.07 (inactive),0.482 (inactive),0.972 (inactive),0.478 (inactive),1.08 (inactive)
